# Tests used:
# Experiment in all cases: DAPPL (digital affinity profiling via proximity ligation, sequencing); 10 mM Tris-HCl pH 7.5, 50 mM NaCl, 1 mM DTT, 4% glycerol, room temperature, 30 min; GST-TFs on glutathione beads, 16-mer random dsDNA library, 0.1% formaldehyde crosslink after washing; high values mean tight binding
# HSF1 = HSF1 (Homo sapiens, UniProt Q00613 1-529); conditions: protein: recombinant; tags: N-terminal GST; chain copies: 3; dsDNA, one strand shown
# Outline: (§1)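 Human transcription factors carrying a GST fusion were produced in yeast, bound to glutathione beads, tagged with DNA barcodes and pooled together with a tag-only sample. Each pool was held with 200 nmole of a random double-stranded 16-mer DNA library in Tris/NaCl/DTT/glycerol buffer for 30 min at room temperature, then washed, crosslinked in 0.1% formaldehyde, proximity-ligated with BsaI/T4 ligase (1 h, 37 °C), PCR-amplified and sequenced on an Illumina NextSeq500. Binding signal is the read frequency of each hexamer for a given factor divided by its frequency in the tag-only sample.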
# SPIC = target: T1, SPIC (Homo sapiens, UniProt Q8N5J4 1-248); conditions: protein: recombinant; tags: N-terminal GST; dsDNA, one strand shown
# T1 sequence: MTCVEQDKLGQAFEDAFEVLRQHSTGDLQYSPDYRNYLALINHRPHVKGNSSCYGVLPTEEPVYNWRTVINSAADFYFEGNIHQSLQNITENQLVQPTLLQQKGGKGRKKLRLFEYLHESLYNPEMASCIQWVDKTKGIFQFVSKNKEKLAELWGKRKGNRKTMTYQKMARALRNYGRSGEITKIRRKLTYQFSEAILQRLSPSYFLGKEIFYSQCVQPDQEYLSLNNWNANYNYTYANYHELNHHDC
# Outline: as §1
# ELK1 = target: T2, ELK1 (Homo sapiens, UniProt P19419 1-428); conditions: protein: recombinant; tags: N-terminal GST; dsDNA, one strand shown
# T2 sequence: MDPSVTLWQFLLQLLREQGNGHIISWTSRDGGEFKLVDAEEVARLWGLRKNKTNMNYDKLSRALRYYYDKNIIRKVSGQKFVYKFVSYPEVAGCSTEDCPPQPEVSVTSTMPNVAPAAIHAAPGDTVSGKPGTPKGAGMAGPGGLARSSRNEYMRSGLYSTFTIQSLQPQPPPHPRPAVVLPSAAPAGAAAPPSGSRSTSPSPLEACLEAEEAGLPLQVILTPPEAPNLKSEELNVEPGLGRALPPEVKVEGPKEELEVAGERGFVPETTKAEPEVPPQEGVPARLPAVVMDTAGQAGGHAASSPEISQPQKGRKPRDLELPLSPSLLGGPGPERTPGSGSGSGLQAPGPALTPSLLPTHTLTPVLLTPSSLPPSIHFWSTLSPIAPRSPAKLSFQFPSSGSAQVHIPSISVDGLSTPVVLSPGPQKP
# Outline: as §1
# ERG = target: T3, ERG (Homo sapiens, UniProt P11308 1-479); conditions: protein: recombinant; tags: N-terminal GST; dsDNA, one strand shown
# T3 sequence: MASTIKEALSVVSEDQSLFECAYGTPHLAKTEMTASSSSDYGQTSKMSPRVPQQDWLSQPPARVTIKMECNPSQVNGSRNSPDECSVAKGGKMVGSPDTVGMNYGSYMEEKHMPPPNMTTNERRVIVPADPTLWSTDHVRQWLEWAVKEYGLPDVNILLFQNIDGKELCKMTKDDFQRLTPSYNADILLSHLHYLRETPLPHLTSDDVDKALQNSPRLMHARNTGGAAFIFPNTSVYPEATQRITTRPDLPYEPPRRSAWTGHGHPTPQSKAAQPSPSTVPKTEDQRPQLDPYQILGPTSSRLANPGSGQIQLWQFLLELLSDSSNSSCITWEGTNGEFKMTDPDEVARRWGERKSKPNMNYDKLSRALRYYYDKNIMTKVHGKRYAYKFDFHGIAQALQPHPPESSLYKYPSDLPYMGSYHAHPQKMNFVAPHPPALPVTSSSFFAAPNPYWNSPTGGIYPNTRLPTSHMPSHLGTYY
# Outline: as §1
# SPI1 = SPI1 (Homo sapiens, UniProt P17947 1-270); conditions: protein: recombinant; tags: N-terminal GST; dsDNA, one strand shown
# Outline: as §1
# ELK4 = target: T4, ELK4 (Homo sapiens, UniProt P28324-2 1-405); conditions: protein: recombinant; tags: N-terminal GST; dsDNA, one strand shown
# T4 sequence: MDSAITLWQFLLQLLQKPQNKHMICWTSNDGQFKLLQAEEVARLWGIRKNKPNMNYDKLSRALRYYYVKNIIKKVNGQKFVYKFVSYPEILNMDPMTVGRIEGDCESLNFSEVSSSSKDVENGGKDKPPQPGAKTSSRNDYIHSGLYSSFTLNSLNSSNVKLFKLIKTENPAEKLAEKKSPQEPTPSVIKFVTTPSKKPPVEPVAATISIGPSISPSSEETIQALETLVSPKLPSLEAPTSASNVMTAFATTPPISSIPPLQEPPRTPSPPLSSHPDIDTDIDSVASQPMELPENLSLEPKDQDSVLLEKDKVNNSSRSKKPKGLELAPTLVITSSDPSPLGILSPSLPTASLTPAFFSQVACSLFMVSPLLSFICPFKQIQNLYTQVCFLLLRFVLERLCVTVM
# Outline: as §1
# ETV2 = target: T5, ETV2 (Homo sapiens, UniProt O00321 1-342); conditions: protein: recombinant; tags: N-terminal GST; dsDNA, one strand shown
# T5 sequence: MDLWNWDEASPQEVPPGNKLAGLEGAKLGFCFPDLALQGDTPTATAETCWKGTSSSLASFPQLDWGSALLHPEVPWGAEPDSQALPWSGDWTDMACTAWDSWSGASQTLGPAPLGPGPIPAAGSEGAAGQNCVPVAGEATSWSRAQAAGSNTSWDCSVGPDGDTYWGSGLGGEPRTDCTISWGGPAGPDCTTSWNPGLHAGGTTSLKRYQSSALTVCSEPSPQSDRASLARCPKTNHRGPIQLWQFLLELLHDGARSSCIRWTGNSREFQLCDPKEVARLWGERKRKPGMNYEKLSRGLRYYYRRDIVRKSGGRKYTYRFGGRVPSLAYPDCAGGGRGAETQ
# Outline: as §1
# CRX = CRX (Homo sapiens, UniProt O43186 1-299); conditions: protein: recombinant; tags: N-terminal GST; dsDNA, one strand shown
# CRX, sequence (O43186 whole entry): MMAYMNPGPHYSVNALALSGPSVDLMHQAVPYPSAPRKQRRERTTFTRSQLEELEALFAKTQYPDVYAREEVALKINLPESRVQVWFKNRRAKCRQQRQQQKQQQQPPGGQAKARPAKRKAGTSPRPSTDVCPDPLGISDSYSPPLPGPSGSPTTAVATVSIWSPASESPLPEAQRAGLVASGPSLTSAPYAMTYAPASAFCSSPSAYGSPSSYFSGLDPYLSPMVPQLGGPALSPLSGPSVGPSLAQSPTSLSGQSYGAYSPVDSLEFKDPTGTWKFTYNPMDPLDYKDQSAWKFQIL
# Outline: as §1
# ERF = target: T6, ERF (Homo sapiens, UniProt P50548 1-548); conditions: protein: recombinant; tags: N-terminal GST; dsDNA, one strand shown
# T6 sequence: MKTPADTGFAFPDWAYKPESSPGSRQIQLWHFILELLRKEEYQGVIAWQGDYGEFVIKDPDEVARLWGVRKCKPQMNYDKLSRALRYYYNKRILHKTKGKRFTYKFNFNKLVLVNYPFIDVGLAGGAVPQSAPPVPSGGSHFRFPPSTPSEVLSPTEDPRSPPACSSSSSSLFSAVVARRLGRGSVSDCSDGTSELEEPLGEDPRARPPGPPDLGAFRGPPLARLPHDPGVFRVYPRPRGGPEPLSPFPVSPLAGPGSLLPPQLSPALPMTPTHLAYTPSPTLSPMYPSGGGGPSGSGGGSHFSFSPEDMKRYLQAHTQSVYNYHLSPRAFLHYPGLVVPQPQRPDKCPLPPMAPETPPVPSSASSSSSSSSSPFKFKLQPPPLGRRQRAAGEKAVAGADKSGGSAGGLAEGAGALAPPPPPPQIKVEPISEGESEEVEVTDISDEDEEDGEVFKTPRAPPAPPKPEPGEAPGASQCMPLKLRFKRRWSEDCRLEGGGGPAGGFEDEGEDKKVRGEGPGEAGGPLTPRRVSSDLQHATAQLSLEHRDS
# Outline: as §1
# ETV3L = target: T7, ETV3L (Homo sapiens, UniProt Q6ZN32 1-361); conditions: protein: recombinant; tags: N-terminal GST; dsDNA, one strand shown
# T7 sequence: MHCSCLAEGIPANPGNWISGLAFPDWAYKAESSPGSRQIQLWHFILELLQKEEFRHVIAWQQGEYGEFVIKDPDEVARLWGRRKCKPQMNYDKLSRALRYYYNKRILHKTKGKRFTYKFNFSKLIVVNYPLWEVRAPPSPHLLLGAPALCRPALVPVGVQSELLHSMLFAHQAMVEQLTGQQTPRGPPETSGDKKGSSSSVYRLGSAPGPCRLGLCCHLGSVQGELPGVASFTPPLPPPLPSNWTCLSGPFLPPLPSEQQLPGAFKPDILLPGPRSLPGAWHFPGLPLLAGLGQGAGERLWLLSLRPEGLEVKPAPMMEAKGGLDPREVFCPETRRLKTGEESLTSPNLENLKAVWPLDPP
# Outline: as §1
# ELF5 = target: T8, ELF5 (Homo sapiens, UniProt Q9UKW6-2 1-255); conditions: protein: recombinant; tags: N-terminal GST; dsDNA, one strand shown
# T8 sequence: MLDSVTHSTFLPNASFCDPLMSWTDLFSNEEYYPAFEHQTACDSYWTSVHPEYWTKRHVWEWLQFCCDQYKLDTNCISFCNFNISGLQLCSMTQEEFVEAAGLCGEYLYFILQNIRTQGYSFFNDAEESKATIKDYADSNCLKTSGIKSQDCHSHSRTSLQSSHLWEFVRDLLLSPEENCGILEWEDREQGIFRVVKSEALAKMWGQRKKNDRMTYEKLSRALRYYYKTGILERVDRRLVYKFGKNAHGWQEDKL
# Outline: as §1
# ETV3 = target: T9, ETV3 (Homo sapiens, UniProt P41162-2 1-143); conditions: protein: recombinant; tags: N-terminal GST; dsDNA, one strand shown
# T9 sequence: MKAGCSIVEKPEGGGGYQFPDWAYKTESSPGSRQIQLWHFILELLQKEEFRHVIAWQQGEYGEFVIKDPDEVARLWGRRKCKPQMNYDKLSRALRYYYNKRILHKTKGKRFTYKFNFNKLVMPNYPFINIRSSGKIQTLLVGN
# Outline: as §1
# ETV6 = ETV6 (Homo sapiens, UniProt P41212 1-452); conditions: protein: recombinant; tags: N-terminal GST; dsDNA, one strand shown
# ETV6, sequence (P41212 whole entry): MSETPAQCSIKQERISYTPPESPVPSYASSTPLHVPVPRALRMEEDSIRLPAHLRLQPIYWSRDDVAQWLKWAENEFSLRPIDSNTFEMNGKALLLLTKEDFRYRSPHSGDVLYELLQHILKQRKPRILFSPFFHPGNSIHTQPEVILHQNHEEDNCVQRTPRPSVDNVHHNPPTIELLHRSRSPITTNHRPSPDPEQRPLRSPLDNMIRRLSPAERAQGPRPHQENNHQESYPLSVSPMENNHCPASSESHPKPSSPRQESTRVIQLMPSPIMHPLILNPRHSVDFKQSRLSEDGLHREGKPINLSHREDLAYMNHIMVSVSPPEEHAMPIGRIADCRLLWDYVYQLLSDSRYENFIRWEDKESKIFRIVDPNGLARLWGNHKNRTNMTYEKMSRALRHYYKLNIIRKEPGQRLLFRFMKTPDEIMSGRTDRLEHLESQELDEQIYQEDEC
# Outline: as §1
# HSF1, sequence (Q00613 whole entry, the tested form may be a part): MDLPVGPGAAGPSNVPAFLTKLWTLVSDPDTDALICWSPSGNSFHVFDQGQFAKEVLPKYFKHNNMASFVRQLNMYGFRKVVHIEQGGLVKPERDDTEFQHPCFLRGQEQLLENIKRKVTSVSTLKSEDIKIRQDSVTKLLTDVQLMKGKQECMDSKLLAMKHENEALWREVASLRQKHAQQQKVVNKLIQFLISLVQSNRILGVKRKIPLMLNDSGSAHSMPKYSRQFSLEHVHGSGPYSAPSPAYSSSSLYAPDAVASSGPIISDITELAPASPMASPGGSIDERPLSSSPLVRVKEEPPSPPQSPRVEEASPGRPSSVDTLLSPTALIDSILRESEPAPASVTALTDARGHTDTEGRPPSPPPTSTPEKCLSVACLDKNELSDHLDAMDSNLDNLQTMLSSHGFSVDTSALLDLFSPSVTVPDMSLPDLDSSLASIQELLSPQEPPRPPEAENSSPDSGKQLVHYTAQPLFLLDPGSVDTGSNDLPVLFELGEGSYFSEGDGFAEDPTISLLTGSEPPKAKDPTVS
sequence,measurement,setting,value
AGGAAT,binding signal,HSF1,"1.01 fold enrichment (6-mer frequency, TF over GST control)"
TGTAGA,binding signal,HSF1,"1.12 fold enrichment (6-mer frequency, TF over GST control)"
same,binding signal,SPIC,"1.1 fold enrichment (6-mer frequency, TF over GST control)"
CATAGA,binding signal,HSF1,"1.15 fold enrichment (6-mer frequency, TF over GST control)"
AGTATA,binding signal,ELK1,"1.05 fold enrichment (6-mer frequency, TF over GST control)"
same,binding signal,ERG,"1 fold enrichment (6-mer frequency, TF over GST control)"
same,binding signal,SPI1,"1.04 fold enrichment (6-mer frequency, TF over GST control)"
same,binding signal,HSF1,"1.01 fold enrichment (6-mer frequency, TF over GST control)"
same,binding signal,SPIC,"1.07 fold enrichment (6-mer frequency, TF over GST control)"
same,binding signal,ELK4,"1.03 fold enrichment (6-mer frequency, TF over GST control)"
same,binding signal,ETV2,"1.06 fold enrichment (6-mer frequency, TF over GST control)"
same,binding signal,CRX,"1.07 fold enrichment (6-mer frequency, TF over GST control)"
same,binding signal,ERF,"1.01 fold enrichment (6-mer frequency, TF over GST control)"
same,binding signal,ETV3L,"1.02 fold enrichment (6-mer frequency, TF over GST control)"
same,binding signal,ELF5,"1.03 fold enrichment (6-mer frequency, TF over GST control)"
same,binding signal,ETV3,"1 fold enrichment (6-mer frequency, TF over GST control)"
same,binding signal,ETV6,"1.06 fold enrichment (6-mer frequency, TF over GST control)"
GTCTAG,binding signal,HSF1,"1.48 fold enrichment (6-mer frequency, TF over GST control)"

# Reference: article PMC7862700, “An all-to-all approach to the identification of sequence-specific readers for epigenetic DNA modifications on cytosine”
